Screen size: about 1,100 compounds; about 390 (35%) were called active. Another 30% or so got no clear call; they are omitted. Calls follow the shape of the dose curve; as a rule, active = well fitted inhibition curve with a large enough effect; inconclusive = small, poorly fitted or top-dose-only effect; inactive = flat fitted curve, though single readings scatter. Some of the results follow.
% is scaled to controls: 0 for no effect and ±100 for the full control effect; potency is read from the fitted curve at half-maximal effect.

The test deals with Luciferin 4-monooxygenase (Photinus pyralis) (UniProt P08659). Briefly: qHTS of Nrf2 Activators: Hit Validation in Secondary FLuc Assay. Also: nearly all actives have a fitted effect of over 65% in size. To be noted: firefly luciferase inhibition counter-screen, luminescence; series mostly up to 57.5 µM; activity, negative = inhibition: at the top concentration. Put shortly: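 Counter-screen on purified firefly luciferase with ATP and D-luciferin at Km concentrations; compounds flagged if they inhibit the enzyme, indicating possible reporter stabilization rather than ARE activation.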
In general terms: qHTS replaces the single test concentration by a dilution series.
As for `O=C(COC(=O)/C=C/c1ccco1)Nc1ccc(F)cc1Cl`, the “activity, negative = inhibition” value was -5.05% (inactive).

Regarding `CCCn1c(-c2cccs2)nc2nc3ccccc3nc21`, the Potency is 12 µM (active).

Consider `O=C1CC(C(=O)Nc2ccc(Cl)c(Cl)c2)S/C(=N\N=C\c2ccco2)N1` (stereo not drawn), for which the “activity, negative = inhibition” value was -21.8% (inactive).

`Cc1ccc(NC(=O)/C=C/c2ccc([N+](=O)[O-])s2)cc1`: the “activity, negative = inhibition” value is -2.01% (inactive).

As for `COC(=O)c1sccc1NC(=O)c1ccccc1F`, the “activity, negative = inhibition” value was 2.44% (inactive).

Turning to `NC(=O)c1c(NC(=O)c2ccco2)sc2c1CCC2`, the Potency is 2.13 µM (active).

For `N/C(=N\OC(=O)c1ccco1)c1cccc(Br)c1`, the Potency is 2.39 µM (active).

Take `CCOc1ncccc1-c1nc(-c2cccs2)no1`: the Potency is 15.1 µM (active).

Regarding `O=[N+]([O-])c1cccc(-c2cnc3ccccc3n2)c1`, the “activity, negative = inhibition” value is -28.7% (inactive).

Regarding `Cn1ccsc1=NC(=O)c1ccc([N+](=O)[O-])o1`, the “activity, negative = inhibition” value is -21.8% (inactive).

For `O=C(NN/C(=N/S(=O)(=O)c1ccc(Cl)cc1)c1ccccc1)c1cccc(Cl)c1`, the Potency is 3.01 µM (active).

Regarding `Cc1cccc(-c2nnc(-c3cccc4ccccc34)o2)c1`, the Potency is 0.675 µM (active).

Take `N/C(=N\OC(=O)c1cc(Cl)ccc1Cl)c1cccnc1`: the Potency is 4.78 µM (active).

With `O=C(/C=C/c1ccco1)NC(=S)Nc1ccccc1N1CCCC1`, the “activity, negative = inhibition” value is -27.1% (inactive).

In the case of `O=C1c2cccc3cccc(c23)C(=O)N1Cc1ccco1`, the “activity, negative = inhibition” value was -1.75% (inactive).

Consider `COc1ccc(C2NC(=S)NC3=C2CCCC3=C2SCCS2)cc1` (stereo not drawn), for which the “activity, negative = inhibition” value is -29.4% (inactive).

As to `COc1ccc(NC(=O)c2cc(-c3ccco3)on2)c(OC)c1`, the “activity, negative = inhibition” value is -4.64% (inactive).

As to `O=C(COc1cccnc1[N+](=O)[O-])Nc1cccc2ccccc12`, the “activity, negative = inhibition” value was 2.44% (inactive).

Turning to `COc1ccc(OC)c(NC(=O)C(C#N)=Cc2ccco2)c1`, the Potency is 9.53 µM (active).

With `C=C(C)CNC(=S)N/N=C(\C)c1ccc(Cl)s1`, the “activity, negative = inhibition” value is -4.5% (inactive).

With `Cc1ccc(S(=O)(=O)c2nc(S(C)(=O)=O)sc2N2CCCCC2C)cc1` (stereo not drawn), the “activity, negative = inhibition” value was 3.09% (inactive).

As for `COc1ccc(Cl)cc1C(=O)NC(=S)Nc1nc(C)cc(C)n1`, the “activity, negative = inhibition” value is -3.81% (inactive).

On to `C(=Cc1cnnc2ccccc12)c1ccccc1`, for which the Potency is 3.38 µM (active).

With `S=c1[nH]nc(-c2ccc(Cl)cc2)n1/N=C/C=C/c1ccco1`, the Potency was 10.7 µM (active).

As to `CCCNC(=O)c1ccc(S(=O)(=O)c2ccc(OC)cc2)c([N+](=O)[O-])c1`, the “activity, negative = inhibition” value is -1.58% (inactive).

Take `O=C(/C=C/c1ccco1)Nc1cccc(S(=O)(=O)N2CCOCC2)c1`: the Potency was 13.5 µM (active).

With `COc1ccccc1C(=O)COC(=O)c1cccs1`, the Potency was 2.69 µM (active).

Take `O=C(Nc1cccc([N+](=O)[O-])c1)c1[nH]ncc1Cl`: the Potency was 9.53 µM (active).

Consider `c1ccc(Cc2c(-c3ccco3)nc3c4ccccc4ccn23)cc1`, for which the Potency is 0.601 µM (active).

For `CCc1nn2c(-c3ccco3)ccnc2c1-c1ccccc1`, the “activity, negative = inhibition” value is 6.51% (inactive).

In the case of `Cc1nn(-c2ccc3ccccc3c2)c(=O)c2ccccc12`, the Potency was 3.38 µM (active).

In the case of `Cc1nn(-c2cccc(C(F)(F)F)c2)c(=O)c2ccccc12`, the “activity, negative = inhibition” value was -29.2% (inactive).

`O=[N+]([O-])c1ccccc1C=CC=NN=Cc1ccccc1O`: the Potency was 0.953 µM (active).

For `CCCc1cc(C(N)=O)c(NC(=O)c2ccco2)s1`, the Potency was 3.01 µM (active).

As to `N#CC(C(=O)NCc1ccco1)c1nc2ccccc2nc1N1CCOCC1` (stereo not drawn), the “activity, negative = inhibition” value is -12.9% (inactive).

On to `O=C(Oc1ccccc1/C=C\C(=O)c1cc2ccccc2o1)c1ccccc1`, for which the Potency was 1.07 µM (active).

For the compound `N#C/C(=C\C=C\c1ccccc1[N+](=O)[O-])C(=O)NC1CCCCC1`, the “activity, negative = inhibition” value is -27.7% (inactive).

With `COc1ccc(Cl)cc1NC(=O)c1cc(-c2ccco2)on1`, the “activity, negative = inhibition” value was -4.62% (inactive).

With `O=C(Nc1ccccc1)c1cc([N+](=O)[O-])ccc1Cl`, the “activity, negative = inhibition” value is 7.81% (inactive).

As for `Cc1c(CN(C)C)c2c(n1C)C(=O)c1ccc(Br)cc1-2`, the “activity, negative = inhibition” value is 7.53% (inactive).

Regarding `CCN1C(=O)/C(=C\c2ccco2)C(C(=O)OC)=C1C`, the “activity, negative = inhibition” value is -1.69% (inactive).

`Cc1cc(C)n(S(=O)(=O)/C=C/c2ccccc2)n1`: the “activity, negative = inhibition” value was 2.85% (inactive).

Regarding `Oc1ccc(Cl)cc1-c1cc(-c2ccco2)[nH]n1`, the Potency is 13.5 µM (active).

For the compound `Cc1cccc(CC2S/C(=N/N=C/c3ccco3)NC2=O)c1` (stereo not drawn), the “activity, negative = inhibition” value is -7.31% (inactive).

`COc1ccccc1NC(=O)/C(C#N)=C/C=C/c1ccco1`: the “activity, negative = inhibition” value was -4.16% (inactive).

Turning to `FC(F)(F)c1cc(-c2cccs2)nc(-n2cc(Br)cn2)n1`, the “activity, negative = inhibition” value is -19.9% (inactive).

As for `Cc1ccc(-c2nc(NCc3ccco3)c3ccccc3n2)cc1`, the Potency was 10.7 µM (active).

As for `Cn1nc(C(=O)Nc2c(-c3ccccc3)nc3sccn23)c2ccccc2c1=O`, the “activity, negative = inhibition” value is -28.2% (inactive).

As for `O=C1CC(C(=O)Nc2ccc(Br)cc2)S/C(=N\N=C\c2ccco2)N1` (stereo not drawn), the “activity, negative = inhibition” value was -7.55% (inactive).

Take `O=C(c1ccco1)c1cn(CC(=O)N2CCCc3ccccc32)c2ccccc12`: the “activity, negative = inhibition” value is -29.5% (inactive).

On to `N#Cc1nc(-c2ccc(F)cc2)oc1NCc1ccco1`, for which the “activity, negative = inhibition” value is -27.6% (inactive).

For the compound `N#CC1=C(N)Oc2c(ccc3ccccc23)C1c1ccsc1` (stereo not drawn), the Potency is 16.9 µM (active).

With `c1ccc(-c2nc3c4ccccc4ccn3c2Cc2ccsc2)cc1`, the Potency was 1.51 µM (active).

Regarding `O=C(O)c1ccc(-n2ncc(Cl)c(Cl)c2=O)cc1`, the “activity, negative = inhibition” value is 4.91% (inactive).

Turning to `O=C(Nc1nnc(-c2cccs2)s1)c1cccc(F)c1`, the Potency was 2.39 µM (active).

Regarding `COc1ccc(Cl)cc1NC(=O)c1ccco1`, the “activity, negative = inhibition” value was 0.501% (inactive).

`Fc1cccc(Cc2c(-c3ccco3)nc3c4ccccc4ccn23)c1`: the Potency was 0.379 µM (active).

As to `Cc1ccc(-n2nc3c([n+]2[O-])CCc2c-3no[n+]2[O-])cc1`, the “activity, negative = inhibition” value is -5.82% (inactive).

On to `O=C(c1ccc([N+](=O)[O-])o1)N1CCN(c2nc3c(Cl)cccc3s2)CC1`, for which the “activity, negative = inhibition” value was -26% (inactive).

On to `CN1CCN(C(=O)/C=C/c2ccc([N+](=O)[O-])o2)CC1`, for which the “activity, negative = inhibition” value was -3.66% (inactive).

In the case of `CNc1ccccc(C(=O)/C=C/c2ccccc2OC)c1=O`, the Potency is 5.36 µM (active).

With `c1ccc(N2CC3COc4ccccc4C3=N2)cc1` (stereo not drawn), the Potency is 4.26 µM (active).

In the case of `Cc1ccc(Cn2c(/C=C/c3ccco3)nc3ccccc32)cc1`, the Potency was 6.01 µM (active).

`O=C(CSc1nnc(-c2cccnc2)o1)c1cc2ccccc2oc1=O`: the “activity, negative = inhibition” value was -5.35% (inactive).

`Oc1ccc(NCc2cccc(OCc3ccc(F)cc3)c2)cc1`: the Potency is 3.38 µM (active).

Turning to `N/C(=N\OC(=O)c1ccccc1Cl)c1ccncc1`, the Potency was 4.78 µM (active).

As for `O=C1C(=Cc2cccc(F)c2)Cc2ccccc21`, the Potency was 1.51 µM (active).

Regarding `COc1ccc(C(C)=O)cc1OCc1ccccc1`, the “activity, negative = inhibition” value was 2.24% (inactive).

`CCCn1nc([N+](=O)[O-])c(C(C#N)c2nc3ccccc3s2)c(Cl)c1=O` (stereo not drawn): the Potency is 12 µM (active).

For `Cc1nc(NCc2ccco2)nc2c1C(=O)CC(C)C2` (stereo not drawn), the “activity, negative = inhibition” value is 3.45% (inactive).

With `O=C(Nc1nc(=O)c2ccccc2s1)c1ccccc1`, the Potency was 1.07 µM (active).

Regarding `c1ccc(CSc2nccc(-c3ccco3)n2)cc1`, the Potency was 12 µM (active).

As to `NC(=O)c1cc2c3ccccc3ccn2c1-c1ccccc1`, the Potency was 13.5 µM (active).

For the origin of these results see PubChem BioAssay AID651597 (National Center for Advancing Translational Sciences (NCATS), 2012).
